PubChem BioAssay (NCI)
“And” between values parts separate entries of the source, which are not always exact repeats. Equal values may be shown once. About 79,000 compounds went through this panel and 15% of them were active in at least one assay; those are over-represented in the sample as a whole. Where a structure was tested more than once in an assay, its records may differ in their call. The source made the active and inactive calls. No stated cut-off is given here; in the data, active means growth inhibition above about 70%; inactive means the rest.

assay: NCI Yeast Anticancer Drug Screen. Data for the sgs1 mgt1 strain (AID 161);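 further: 0% = growth of cultures given vehicle only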; conditions: S. cerevisiae sgs1 mgt1 strain, at 50.0 µM (retest, dose inferred, filed as 5.0), stronger effect = higher value
How it was run: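 Mutant yeast exposed to compound; growth scored against vehicle-only wells.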

Q: Which growth inhibition does the source give for `c1ccc(NC2=NCCN2)nc1` here?
A: 70% (active)

Q: For `C[CH2][Sn]([CH2]C)([CH2]C)[O]C(=O)CO`, which growth inhibition is on record?
A: 98% (active)

Q: For `CC12CCC(O)CC1CCC1C2CCC2(C)C1CC1CC(=O)OC12` (centres undefined), which growth inhibition is on record?
A: 98% (active)

Q: Which growth inhibition does the source give for `Nc1ccc(N=Nc2ccccc2)cc1` here?
A: 92% (active)

Q: With `C[n+]1c(/C=C/c2ccc(O)c3ncccc23)[se]c2ccccc21` as the compound, how does the growth inhibition read?
A: 91% (active)

Q: For `COC(=O)C1=C(C)N2CCSC2(C)C(C(=O)OC)C1c1cccc(Cl)c1` (centres undefined), which growth inhibition is on record?
A: 84% (active)

Q: For `O=[N+]([O-])/C=C/c1ccccc1`, which growth inhibition is on record?
A: 99% (active)

Q: Which growth inhibition does the source give for `CC12CCC(O)CC1CCC1C2CCC2(C)C(C(=O)CC(O)C(F)(F)F)CCC12` (centres undefined) here?
A: 62% (inactive)

Q: With `CC(C)NCC(O)c1ccc(O)c(O)c1.[Pt].c1ccc([PH+](c2ccccc2)c2ccccc2)cc1.c1ccc([PH+](c2ccccc2)c2ccccc2)cc1` as the compound, how does the growth inhibition read?
A: 99% (active)

Q: For `CCOC(=O)/C(=C\c1ccc(C(=O)OC)cc1)[Se]c1ccccc1`, which growth inhibition is on record?
A: 53% (inactive)

Q: Which growth inhibition does the source give for `CC/C(=C/c1ccc2c(c1)OCO2)[N+](=O)[O-]` here?
A: 99% (active)

Q: For `CCOC(=O)C1=C(C)NC(=O)NC1c1ccc(N(CCCl)CCCl)cc1Cl` (centres undefined), which growth inhibition is on record?
A: 34% (inactive)

Q: For `S=C(S)N1CCOCC1`, which growth inhibition is on record?
A: 82% (active)

Q: Which growth inhibition does the source give for `CCOC(=O)c1ccccc1N` here?
A: 1% (inactive)

Q: With `C[n+]1c(/C=C/c2ccc(O)c(O)c2)[se]c2ccccc21` as the compound, how does the growth inhibition read?
A: 81% (active)

Q: For `CS(=O)(=O)[O-].CS(=O)(=O)[O-].NC1CCCCC1N.[Pt+4]` (centres undefined), which growth inhibition is on record?
A: 99% (active)

Q: For `COc1ccc2c(c1O)-c1cccc3c1[C@@H](C2)N(CCCl)CC3`, which growth inhibition is on record?
A: 95% (active)

Q: With `COC(=O)CC1(C(=O)O)CC2(Cl)C(Cl)=C(Cl)C1(Cl)C2(Cl)Cl` (centres undefined) as the compound, how does the growth inhibition read?
A: 49% (inactive)

Q: Which growth inhibition does the source give for `CCCCN(C)CC(C(C)=O)C(c1ccccc1)c1c(O)c2ccccc2oc1=O` (centres undefined) here?
A: 11% (inactive)

Q: Which growth inhibition does the source give for `O=[n+]1c2ccccc2n([O-])c2ccccc21.[Cl][Ni][Cl]` here?
A: 99% (active)

Q: Which growth inhibition does the source give for `COc1ccc(C(Cc2ccc(Cl)c(Cl)c2)NCCO)cc1` (centres undefined) here?
A: 27% (inactive)

Q: Which growth inhibition does the source give for `O=C(N/N=C/c1cc(Cl)cc(Cl)c1[O-])c1ccccc1O.O=C(N/N=C/c1cc(Cl)cc(Cl)c1[O-])c1ccccc1O.[Zn+2]` here?
A: 72% (active)

Q: Which growth inhibition does the source give for `Oc1ccc(Cl)cc1Sc1cc(Cl)ccc1O` here?
A: 99% (active) and -8% (inactive)

Q: For `O=S(=O)([O-])[O-].[OH3+].[OH3+].[OH3+].[Ru+2].c1ccccc1`, which growth inhibition is on record?
A: 20% (inactive)

Q: For `CCCCCC(Cn1ccnc1)c1ccc(Cl)cc1Cl` (centres undefined), which growth inhibition is on record?
A: 97% (active)

Q: With `CC1=C(CO)C(=O)OC(C(C)C2CCC3C4CC5OC56C(O)C(N5CC5)=CC(=O)C6(C)C4CCC23C)C1` (centres undefined) as the compound, how does the growth inhibition read?
A: 42% (inactive)

Q: With `CCCC[CH2][Sn]([CH2]CCCC)[CH2]CCCC.CCCC[CH2][Sn]([CH2]CCCC)[CH2]CCCC` as the compound, how does the growth inhibition read?
A: 100% (active)

Q: Which growth inhibition does the source give for `CCC[CH2][Sn]1([CH2]CCC)[O]C(=O)C(C(C)C)N=Cc2ccccc2[O]1` (centres undefined) here?
A: 12% (inactive)

Q: Which growth inhibition does the source give for `Oc1c(Cl)cc(-c2cc(Cl)c(O)c(Cl)c2)cc1Cl` here?
A: 97% (active)

Q: With `CC(=O)Nc1ccc(/C=N/N=C(/N)N[N+](=O)[O-])cc1` as the compound, how does the growth inhibition read?
A: -1% (inactive)

Q: For `CC(Br)c1ccccc1` (centres undefined), which growth inhibition is on record?
A: 14% (inactive)

Q: For `C[Si]1(C)CCCCC2(C1)C(=O)NC(=O)NC2=O`, which growth inhibition is on record?
A: 58% (inactive)

Q: For `CCCCCCCCCCCCCCCc1cccc(O)c1O`, which growth inhibition is on record?
A: 27% (inactive)

Q: Which growth inhibition does the source give for `CC1(C)OC2OC3C(CN(CCCl)Cc4ccccc4)OC(c4ccccc4)OC3C2O1` (centres undefined) here?
A: 31% (inactive)

Q: For `FC(F)(F)c1nc2ccc(SSc3ccc4nc(C(F)(F)F)[nH]c4c3)cc2[nH]1`, which growth inhibition is on record?
A: 12% (inactive)

Q: With `O=[N+]([O-])c1csc([N+](=O)[O-])c1` as the compound, how does the growth inhibition read?
A: 99% (active)

Q: With `CCc1cc2c(cc1-c1csc(C/C(N)=N/O)n1)C(C)(C)CCC2(C)C` as the compound, how does the growth inhibition read?
A: 93% (active)

Q: With `CCCCCCCC[N+](CCCC)(CCCC)CCCC` (tested in a mixture with another compound) as the compound, how does the growth inhibition read?
A: 100% (active)

Q: With `CCC[CH2][Sn]([CH2]CCC)([S]C#N)[S]C#N` as the compound, how does the growth inhibition read?
A: 97% (active)
